Reference: PubChem BioAssay (NCATS)
Inconclusive results are not listed. Activity calls are given as the source filed them. Calls come from the whole dose curve; as a rule, active = well fitted inhibition curve with a large enough effect; inconclusive = small, poorly fitted or top-dose-only effect; inactive = flat fitted curve, though single readings scatter.

Columns and labels:
Assay in all cases: qHTS profiling for inhibitors of Plasmodium falciparum proliferation (AID 504749); note: nearly all actives have a fitted effect of over 60% in size
Details in all cases: P. falciparum in erythrocytes, SYBR Green DNA, 72 h; series mostly up to 28.7 µM
CP262 = system: CP262
Summary of the method: (§1)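 Infected RBCs, 0.3% parasitemia/2.5% Hct final; cpd 72 h, 37 C, 5% CO2; lysis buffer with saponin/triton/SYBR Green I, o/n RT dark; FI 485/535; norm. to artemisinin (0.29 uM) and DMSO.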

CP265 = system: CP265
Summary of the method: as §1

CP266 = system: CP266
Summary of the method: as §1

CP268 = system: CP268
Summary of the method: as §1

CP269 = system: CP269
Summary of the method: as §1

CP286 = system: CP286
Summary of the method: as §1

CP291 = system: CP291
Summary of the method: as §1

CP297 = system: CP297
Summary of the method: as §1

CP305 = system: CP305
Summary of the method: as §1

CP315 = system: CP315
Summary of the method: as §1

CP325 = system: CP325
Summary of the method: as §1

CP329 = system: CP329
Summary of the method: as §1

CP335 = system: CP335
Summary of the method: as §1

DFO2036 = system: DFO2036
Summary of the method: as §1

DIV14 = system: DIV14
Summary of the method: as §1

DIV17 = system: DIV17
Summary of the method: as §1

DIV30 = system: DIV30
Summary of the method: as §1

Dd2 = system: Dd2
Summary of the method: as §1

ECU = system: ECU
Summary of the method: as §1

FAB9 = system: FAB9
Summary of the method: as §1

GB4 = system: GB4
Summary of the method: as §1

HB3 = system: HB3
Summary of the method: as §1

ICS = system: ICS
Summary of the method: as §1

N140 = system: N140
Summary of the method: as §1

P93_24 = system: P93_24
Summary of the method: as §1

P94_40 = system: P94_40
Summary of the method: as §1

PAD = system: PAD
Summary of the method: as §1

PC15 = system: PC15
Summary of the method: as §1

PC26 = system: PC26
Summary of the method: as §1

PC49 = system: PC49
Summary of the method: as §1

SC27B = system: SC27B
Summary of the method: as §1

TAB109 = system: TAB109
Summary of the method: as §1

TAB113 = system: TAB113
Summary of the method: as §1

TAB165 = system: TAB165
Summary of the method: as §1

W2 = system: W2
Summary of the method: as §1

Measured: Potency
Potency is the fitted concentration of half-maximal effect.

CC(C)C[C@@H](NC(=O)[C@H](Cc1ccccc1)NC(=O)c1cnccn1)B(O)O
active: CP262 95.3 nM | CP265 112 nM | CP266 169 nM | CP268 95.3 nM | CP269 135 nM | CP286 63.1 nM | CP291 135 nM | CP297 269 nM | CP305 675 nM | CP315 190 nM | CP325 135 nM | CP329 95.3 nM | CP335 95.3 nM | DFO2036 100 nM | DIV14 426 nM | DIV17 301 nM | DIV30 190 nM | Dd2 100 nM | ECU 126 nM | FAB9 141 nM | GB4 107 nM | HB3 79.4 nM | ICS 44.7 nM | N140 70.8 nM | P93_24 79.4 nM | P94_40 112 nM | PAD 112 nM | PC15 79.4 nM | PC26 213 nM | PC49 141 nM | SC27B 100 nM | TAB109 35.5 nM | TAB113 100 nM | TAB165 112 nM | W2 75.7 nM
